The panel holds about 83,000 compounds, 20% with a hit somewhere; the sample as a whole holds those more often.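 How to read the values: 0–100, growth inhibition (40 = 60% inhibited); 0, no net growth; -100 to 0, cell death (-40 = 40% of starting cells died; -100 = all dead).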 Unmarked numbers belong to inactive results. Calls of active or inactive are those of the source. The calls were made as follows: active = growth percent below 10; inactive = the rest.

Among the test systems are RPMI-8226 leukemia; OVCAR-8 ovarian; OVCAR-5 ovarian; OVCAR-4 ovarian; SK-OV-3 ovarian; IGROV1 ovarian; OVCAR-3 ovarian; HS 578T breast; NCI/ADR-RES ovarian; T-47D breast; BT-549 breast; MDA-MB-435 melanoma; SW-620 colon; MCF7 breast; HCT-116 colon; HCC-2998 colon; KM12 colon.
What all share (experiment): NCI-60 one-dose screen, 48 h (100 = growth as untreated, 0 = no growth, -100 = all killed)
What all share (details): 10 µM unless noted

Regarding `COc1ccc(Nc2nccc(N3CCN(c4c5ccc(Cl)cc5nc5ccc(OC)cc45)CC3)n2)cc1`, the growth with RPMI-8226 leukemia was 29.5%; in the experiment with OVCAR-8 ovarian, 73.2%; with OVCAR-5 ovarian it was 97.1%; with OVCAR-4 ovarian, 46.6%; in the experiment with SK-OV-3 ovarian it was 107%; in the experiment with IGROV1 ovarian, 75.7%. Also, the growth with OVCAR-3 ovarian is 67.5%; in the experiment with HS 578T breast, 80.3%; in the experiment on NCI/ADR-RES ovarian, 75.9%; with T-47D breast it was 48.7%; in the experiment on BT-549 breast, 90.5%; in the experiment on MDA-MB-435 melanoma it was 55.8%. The growth in the experiment with SW-620 colon was 60.1%; in the experiment with MCF7 breast it was 37.6%; with HCT-116 colon, 24%; with HCC-2998 colon, 93.9%; with KM12 colon, 73.9%.
On to `Cc1nc2c(O)cccc2cc1CO`, for which the growth is 113% in the experiment on RPMI-8226 leukemia; 120% with OVCAR-8 ovarian; 92.7% in the experiment on OVCAR-5 ovarian; 100% in the experiment on OVCAR-4 ovarian; 110% with SK-OV-3 ovarian; 120% in the experiment on IGROV1 ovarian. For the same molecule, the growth with OVCAR-3 ovarian was 112%; in the experiment on HS 578T breast, 130%; in the experiment on NCI/ADR-RES ovarian, 96.1%; in the experiment on T-47D breast, 99.4%; in the experiment with BT-549 breast it was 149%; in the experiment on MDA-MB-435 melanoma, 109%. In addition, the growth in the experiment on SW-620 colon is 108%; in the experiment on MCF7 breast, 96.8%; in the experiment on HCT-116 colon, 107%; in the experiment with HCC-2998 colon, 103%; with KM12 colon, 113%.
Regarding `O=C(C=C=Nc1ccccc1)C(=O)N=C=Cc1ccccc1`, the growth was -59.5% (active) in the experiment with RPMI-8226 leukemia; 60.8% in the experiment on OVCAR-8 ovarian; 75.5% in the experiment on OVCAR-5 ovarian; 50.6% with OVCAR-4 ovarian; 107% in the experiment on SK-OV-3 ovarian; 51.5% with IGROV1 ovarian. Besides, the growth was 13.5% with OVCAR-3 ovarian; 94.8% in the experiment with HS 578T breast; 65.5% with NCI/ADR-RES ovarian; 17.7% in the experiment with T-47D breast; -7.61% (active) in the experiment on BT-549 breast; 50.7% in the experiment with MDA-MB-435 melanoma. Further, the growth with SW-620 colon was -26.3% (active); with MCF7 breast, 25.9%; with HCT-116 colon, -36.3% (active); in the experiment with HCC-2998 colon it was 74.1%; with KM12 colon, 81.5%.
Regarding `Cc1c(C(N)=O)sc2nc(SCC(=O)Nc3ccc(Cl)cc3)n(-c3ccccc3)c(=O)c12`, the growth was 112% with RPMI-8226 leukemia; 118% with OVCAR-8 ovarian; 93.9% in the experiment with OVCAR-5 ovarian; 101% with OVCAR-4 ovarian; 105% with SK-OV-3 ovarian; 20.6% with IGROV1 ovarian. Further, the growth in the experiment on OVCAR-3 ovarian was 131%; in the experiment on HS 578T breast it was 348%; with NCI/ADR-RES ovarian, 97.2%; in the experiment on T-47D breast, 91.1%; in the experiment with BT-549 breast it was 69.1%; with MDA-MB-435 melanoma, 112%. Further, the growth in the experiment on SW-620 colon is 128%; in the experiment on MCF7 breast, 104%; in the experiment on HCT-116 colon it was 103%; in the experiment on HCC-2998 colon, 109%; in the experiment with KM12 colon, 118%.
Consider `OCc1nnn(-c2ccccc2)c1CO`, for which the growth with RPMI-8226 leukemia was 101%; in the experiment on OVCAR-8 ovarian, 109%; in the experiment with OVCAR-5 ovarian it was 112%; in the experiment with OVCAR-4 ovarian, 99.2%; in the experiment on SK-OV-3 ovarian, 129%; in the experiment with IGROV1 ovarian it was 108%. For the same molecule, the growth in the experiment on OVCAR-3 ovarian is 117%; with HS 578T breast it was 117%; in the experiment on NCI/ADR-RES ovarian it was 115%; in the experiment on T-47D breast it was 114%; in the experiment on BT-549 breast it was 157%; in the experiment with MDA-MB-435 melanoma, 114%. Further, the growth was 105% with SW-620 colon; 106% with MCF7 breast; 105% with HCT-116 colon; 119% in the experiment on HCC-2998 colon; 116% with KM12 colon.
Take `Nc1nc(SCC2(CCl)COC2)c2[nH]cnc2n1`: the growth in the experiment with RPMI-8226 leukemia was 96.4%; in the experiment with OVCAR-8 ovarian, 95.8%; with OVCAR-5 ovarian it was 100%; with OVCAR-4 ovarian, 86.8%; with SK-OV-3 ovarian, 92.9%; with IGROV1 ovarian it was 101%. Also, the growth in the experiment with OVCAR-3 ovarian is 109%; in the experiment on HS 578T breast, 89.4%; in the experiment with NCI/ADR-RES ovarian it was 109%; in the experiment on T-47D breast it was 100%; in the experiment with BT-549 breast it was 91.2%; with MDA-MB-435 melanoma, 107%. In addition, the growth with SW-620 colon is 99.8%; in the experiment on MCF7 breast, 86.4%; in the experiment on HCT-116 colon, 105%; in the experiment with HCC-2998 colon it was 97.7%; in the experiment with KM12 colon it was 108%.
As to `COc1cc(-c2cc(C(=O)Nc3nc4ccccc4s3)nc3cc(-c4ccccc4)nn23)cc(OC)c1OC`, the growth in the experiment with RPMI-8226 leukemia is 73.7%; in the experiment on OVCAR-8 ovarian, 60.2%; in the experiment on OVCAR-5 ovarian, 106%; in the experiment with OVCAR-4 ovarian, 82.5%; with SK-OV-3 ovarian it was 97.7%; with IGROV1 ovarian, 99.7%. Moreover, the growth was 48.1% with OVCAR-3 ovarian; 62.1% in the experiment with HS 578T breast; 73.3% with NCI/ADR-RES ovarian; 83.7% in the experiment on T-47D breast; 59.6% with BT-549 breast; 31% with MDA-MB-435 melanoma. Further, the growth with SW-620 colon is 55.7%; in the experiment with MCF7 breast it was 72.9%; in the experiment on HCT-116 colon, 57.8%; with HCC-2998 colon it was 85.6%; with KM12 colon, 45.3%.
Consider `Cc1ccc2c(c1)C(=O)/C(=C/c1ncc([N+](=O)[O-])n1C)O2`, for which the growth in the experiment with RPMI-8226 leukemia was -12.4% (active); in the experiment on OVCAR-8 ovarian, -30.8% (active); in the experiment with OVCAR-5 ovarian, 8.96% (active); in the experiment on OVCAR-4 ovarian it was 21.8%; with SK-OV-3 ovarian, 0.948% (active); in the experiment on IGROV1 ovarian, -26.5% (active). In addition, the growth with OVCAR-3 ovarian was -46.9% (active); with HS 578T breast it was -10.2% (active); in the experiment on NCI/ADR-RES ovarian it was -3.98% (active); with T-47D breast it was 90.3%; with BT-549 breast, -25.9% (active); in the experiment with MDA-MB-435 melanoma, -80.6% (active). The growth is -32.5% (active) with SW-620 colon; -1.55% (active) in the experiment with MCF7 breast; 7.67% (active) in the experiment with HCT-116 colon; -44% (active) in the experiment on HCC-2998 colon; -48.4% (active) in the experiment on KM12 colon.
Turning to `COc1ccc2nc(NC(=O)c3cc(-c4ccc(F)cc4)n4nc(-c5ccccc5)cc4n3)sc2c1`, the growth in the experiment with RPMI-8226 leukemia was 83.5%; in the experiment on OVCAR-8 ovarian, 53.5%; in the experiment on OVCAR-5 ovarian, 85.6%; in the experiment with OVCAR-4 ovarian, 59.1%; in the experiment on SK-OV-3 ovarian, 67.6%; in the experiment on IGROV1 ovarian, 101%. The growth in the experiment on OVCAR-3 ovarian is 67.9%; in the experiment with HS 578T breast, 79.9%; in the experiment on NCI/ADR-RES ovarian, 70.9%; in the experiment with T-47D breast it was 89.5%; in the experiment with BT-549 breast, 53.5%; in the experiment with MDA-MB-435 melanoma, 96.2%. Besides, the growth was 94.7% with SW-620 colon; 86.8% in the experiment on MCF7 breast; 61.5% in the experiment with HCT-116 colon; 98.6% in the experiment with HCC-2998 colon; 74.1% with KM12 colon.
